# PubChem BioAssay (NCATS)
# Inconclusive results are not listed. Where a call stands in place of a potency, no number is given. Activity calls are given as the source filed them. The call rests on the fitted dose curve; in most records, active means well fitted curve in the direction sought with a large enough effect; inconclusive means small, poorly fitted or top-dose-only effect, or another doubt; inactive means no such curve, though single readings can be large; an effect the other way counts as inactive or inconclusive.
# How the values were obtained:
# [1] = target: Cytochrome P450 3A4 (Homo sapiens) (UniProt P08684); experiment: qHTS Assay for Activators of Cytochrome P450 3A4 (AID 885); further: nearly all actives have a fitted effect of over 65% in size
# Cytochrome P450 3A4 (Homo sapiens), sequence (P08684 whole entry, looked up): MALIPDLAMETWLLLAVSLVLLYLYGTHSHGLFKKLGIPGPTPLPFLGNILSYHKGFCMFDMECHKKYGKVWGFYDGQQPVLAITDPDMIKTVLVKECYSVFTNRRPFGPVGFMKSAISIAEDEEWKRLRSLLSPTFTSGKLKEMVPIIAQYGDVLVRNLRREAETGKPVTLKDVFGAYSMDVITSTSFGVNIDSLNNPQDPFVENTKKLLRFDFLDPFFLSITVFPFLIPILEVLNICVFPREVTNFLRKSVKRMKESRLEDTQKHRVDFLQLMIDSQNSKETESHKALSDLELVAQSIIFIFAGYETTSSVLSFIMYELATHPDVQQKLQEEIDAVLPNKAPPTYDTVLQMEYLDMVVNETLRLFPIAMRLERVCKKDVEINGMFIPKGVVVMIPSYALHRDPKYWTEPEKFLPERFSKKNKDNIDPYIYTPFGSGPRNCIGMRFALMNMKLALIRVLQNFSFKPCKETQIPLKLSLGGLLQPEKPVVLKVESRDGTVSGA
# Method in brief: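 CYP3A4 activity: Luciferin-PPXE O-dealkylation, 25uM substrate, 200mM KPO4, RT throughout. Read-out is luciferase luminescence; higher values reflect activation.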
# [2] = target: DNA dC->dU-editing enzyme APOBEC-3G (Homo sapiens) (UniProt Q9HC16); experiment: qHTS for inhibitors of Vif-A3G interactions: Validation (AID 588379)
# DNA dC->dU-editing enzyme APOBEC-3G (Homo sapiens), sequence (Q9HC16 whole entry, looked up): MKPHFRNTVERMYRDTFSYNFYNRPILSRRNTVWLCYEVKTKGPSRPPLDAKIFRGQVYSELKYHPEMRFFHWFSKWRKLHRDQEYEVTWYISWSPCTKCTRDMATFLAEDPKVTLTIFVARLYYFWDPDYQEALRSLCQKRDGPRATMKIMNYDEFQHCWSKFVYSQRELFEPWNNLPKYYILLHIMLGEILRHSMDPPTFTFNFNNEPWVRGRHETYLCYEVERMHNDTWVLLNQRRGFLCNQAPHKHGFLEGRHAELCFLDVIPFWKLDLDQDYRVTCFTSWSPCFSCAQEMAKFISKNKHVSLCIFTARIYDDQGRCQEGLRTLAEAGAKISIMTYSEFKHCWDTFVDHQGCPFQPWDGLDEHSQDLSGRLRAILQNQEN
# Method in brief: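 Yellow fluorescence (Ex 488, Em 500-530) of Vif-coexpressing HeLa A3G-eYFP cells, scanned by Acumen cytometer, reports blocked A3G degradation. Cells plated at 700/well overnight at 37 deg C before compound addition, then a further overnight compound incubation at 37 deg C.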
# [3] = target: Cytochrome P450 3A4 (Homo sapiens) (UniProt P08684); experiment: qHTS Assay for Inhibitors and Substrates of Cytochrome P450 3A4 (AID 884); further: nearly all actives have a fitted effect of over 50% in size; further: potency means the concentration at half of the fitted maximal effect
# Method in brief: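 Luminescent readout of luciferin produced by CYP3A4 (20 nM) dealkylation of Luciferin-PPXE, 25 uM (its KM). NADPH-driven reaction ran 60 min at RT after 10 min compound preincubation; data scaled to 57 uM ketoconazole as 100% inhibition.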
# [4] = target: Luciferin 4-monooxygenase (Photinus pyralis) (UniProt P08659); experiment: Biochemical firefly luciferase enzyme assay for NPC (AID 624030);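 further: purified P. pyralis luciferase at 10 nM with luciferin and ATP substrate; series mostly up to about 59 µM; nearly all actives have a fitted effect of over 70% in size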
# Luciferin 4-monooxygenase (Photinus pyralis), sequence (P08659 whole entry, looked up): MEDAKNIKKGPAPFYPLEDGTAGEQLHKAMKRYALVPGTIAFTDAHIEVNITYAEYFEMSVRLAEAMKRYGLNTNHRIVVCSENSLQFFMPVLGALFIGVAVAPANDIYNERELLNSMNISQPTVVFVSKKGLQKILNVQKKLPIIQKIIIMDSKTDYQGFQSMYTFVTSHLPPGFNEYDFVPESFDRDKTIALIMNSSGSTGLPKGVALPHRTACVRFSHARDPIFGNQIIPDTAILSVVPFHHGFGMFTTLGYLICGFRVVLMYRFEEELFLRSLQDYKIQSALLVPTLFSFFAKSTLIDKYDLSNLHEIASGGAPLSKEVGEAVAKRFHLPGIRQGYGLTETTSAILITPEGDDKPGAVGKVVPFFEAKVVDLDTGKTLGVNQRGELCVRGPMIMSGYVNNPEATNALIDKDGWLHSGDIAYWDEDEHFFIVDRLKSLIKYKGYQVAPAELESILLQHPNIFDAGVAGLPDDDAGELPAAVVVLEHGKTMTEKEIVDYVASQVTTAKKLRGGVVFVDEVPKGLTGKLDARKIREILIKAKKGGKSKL
# Method in brief: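 Purified P. pyralis luciferase at 10 nM in 50 mM Tris Acetate (final), luminescence read within 5 minutes of enzyme addition to compounds. Activity normalised to PTC124 versus DMSO; concentration-response curves classed by r2, magnitude and activity.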
SMILES,Potency [1],Potency [2],Potency [3],Potency [4]
COc1ccc(-c2coc3ccc(OC4OC(COC(C)=O)C(OC(C)=O)C(OC(C)=O)C4OC(C)=O)cc3c2=O)cc1 (centres undefined),inactive,inactive,–,–
COc1ccccc1CC(Cc1nc2ccccc2[nH]1)c1nc2ccccc2[nH]1 (centres undefined),inactive,inactive,1.58 µM (active),–
Cc1ccc(C(=O)[C@@H]2[C@H]3C4COC(O4)C(=O)[C@@H]3[C@H]3C=Cc4ccccc4N32)cc1 (some centres undefined),inactive,inactive,25.1 µM (active),–
Clc1ccc2nc(-c3ccccc3)[nH]c2c1,inactive,inactive,12.6 µM (active),–
C=C1C(=O)OC2C[C@@]3(C)CCCC(=C)[C@@H]3CC12 (some centres undefined),inactive,inactive,10 µM (active),–
COc1ccc(/C=C/C(=O)c2ccc(C)s2)cc1,–,inactive,inactive,–
CC1(C)CC[C@]2(C(=O)O)CC[C@]3(C)C(=CCC4[C@@]5(C)CC[C@H](O)C(C)(C)[C@@H]5CC[C@]43C)C2C1 (some centres undefined),–,inactive,inactive,–
COc1ccc(C(=O)C2C3C4COC(O4)C(=O)C3C3C=Cc4ccccc4N32)c(OC)c1 (centres undefined),inactive,inactive,31.6 µM (active),–
COC(=O)CC[C@@H](C)[C@H]1CC[C@H]2[C@@H]3CC[C@@H]4C[C@H](O)CC[C@]4(C)[C@H]3C[C@H](O)[C@]12C,–,inactive,inactive,–
C=C(CO)C1Cc2c(ccc3c(=O)c4c(oc23)COc2cc(OC)c(OC)cc2-4)O1 (centres undefined),–,inactive,inactive,–
CC(=O)Nc1ccc(-c2nc3ccc(Cl)cc3[nH]2)cc1,–,inactive,inactive,–
O=C(Cc1ccc(Cl)cc1)c1c(O)cc(O)cc1O,inactive,inactive,5.01 µM (active),–
CC1CC2(C)Oc3ccccc3C3OCC1(COC(=O)Nc1ccccc1)C(C)C32 (centres undefined),inactive,inactive,10 µM (active),–
COc1cc(/C=C/C(=O)c2cccs2)cc(OC)c1OC,inactive,inactive,–,–
C=C1C(=O)O[C@@H]2C3OC3(C)CC/C=C(\C)CC[C@@H]12 (some centres undefined),inactive,inactive,–,–
CC12CCC3c4ccc(O)cc4CCC3C1CCC2=O (centres undefined),–,inactive,–,inactive
CC(=O)OCC1OC(Oc2cc(OC(C)=O)c3c(=O)cc(-c4ccc(OC(C)=O)c(OC(C)=O)c4)oc3c2)C(OC(C)=O)C(OC(C)=O)C1OC(C)=O (centres undefined),inactive,inactive,3.98 µM (active),–
O=C(O)[C@H]1[C@H]2C[C@H]3c4[nH]c5ccccc5c4CCN3C[C@@H]2CC[C@@H]1O,inactive,inactive,–,–
